Assay results reported in PubChem BioAssay (NCI).
About 79,000 compounds went through this panel and 15% of them were active in at least one assay; those are over-represented in the sample as a whole. Unmarked numbers belong to inactive results. Calls of active or inactive are those of the source. Cut-off read from the data, not from the text of the source: active = growth inhibition above about 70%; inactive = the rest.

Experiments:
[1] = NCI Yeast Anticancer Drug Screen. Data for the rad50 strain (AID 155);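 note: 0% = growth of vehicle-only cultures of the same strain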; conditions: S. cerevisiae rad50 strain growth inhibition, active compounds read high
In short: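 Readout: growth inhibition relative to vehicle-treated cultures. Compound exposure was carried out in a genetically defined yeast strain deficient in DNA damage repair.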

[2] = NCI Yeast Anticancer Drug Screen. Data for the mec2-1 strain (AID 157); conditions: S. cerevisiae mec2-1 strain, active compounds read high
In short: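 Growth inhibition is read against vehicle-treated controls after compound exposure of the mec2-1 yeast strain, which is defective in DNA damage repair or cell cycle control.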

[3] = NCI Yeast Anticancer Drug Screen. Data for the sgs1 mgt1 strain (AID 161);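 note: 0% = growth of cultures given vehicle only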; conditions: S. cerevisiae sgs1 mgt1 strain, active compounds read high
In short: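 Percent growth inhibition was derived by comparing compound-exposed mutant yeast with vehicle-exposed cultures. The strain carries alterations in DNA damage repair.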

[4] = NCI Yeast Anticancer Drug Screen. Data for the cln2 rad14 strain (AID 165);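 note: 0% = growth equal to vehicle treated cultures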; conditions: S. cerevisiae cln2 rad14 strain, active compounds read high
In short: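 Growth inhibition, relative to vehicle-treated controls, is the read-out. The test organism is a yeast strain with defined genetic alterations, cln2 rad14.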

[5] = NCI Yeast Anticancer Drug Screen. Data for the bub3 strain (AID 167); conditions: S. cerevisiae bub3 mutant strain, active compounds read high
In short: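 Readout: yeast growth inhibition, expressed relative to vehicle-only wells. The test organism is a mutant strain from a panel with lesions in DNA repair or checkpoint genes.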

[6] = NCI Yeast Anticancer Drug Screen. Data for the mlh1 rad18 strain (AID 175); conditions: S. cerevisiae mlh1 rad18 strain growth inhibition, active compounds read high
In short: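 Cells of a genetically altered yeast strain, deficient in DNA damage repair, were treated with compound. Their growth was then compared with that of vehicle-treated cultures to give inhibition.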

[7] = at 5.0 µM (retest, dose inferred, filed as 0.5)
[8] = at 50.0 µM (retest, dose inferred, filed as 5.0)

Structure (SMILES) | growth inhibition [1, 7] | growth inhibition [1, 8] | growth inhibition ([1]; at 50.0 µM) | growth inhibition [2, 7] | growth inhibition [2, 8] | growth inhibition ([2]; at 50.0 µM) | growth inhibition [3, 7] | growth inhibition [3, 8] | growth inhibition ([3]; at 50.0 µM) | growth inhibition [4, 7] | growth inhibition [4, 8] | growth inhibition ([4]; at 50.0 µM) | growth inhibition [5, 7] | growth inhibition [5, 8] | growth inhibition ([5]; at 50.0 µM) | growth inhibition [6, 7] | growth inhibition [6, 8] | growth inhibition ([6]; at 50.0 µM)
O=C(CCl)[O][Bi]([O]C(=O)CCl)([c]1ccccc1)([c]1ccccc1)[c]1ccccc1 | 10% | 51% | 13% | 11% | 58% | 15.7% | 32% | 83% (active) | -8.4% | 26% | 59% | 5.75% | 31% | 85% (active) | 10.2% | 17% | 71% (active) | 23.1%
O=[N+]([O-])c1ccc(-c2ccccc2Cl)c([N+](=O)[O-])c1 | 2% | 95% (active) | 95.8% (active) | -7% | 92% (active) | 95.7% (active) | 6% | 96% (active) | 91.2% (active) | -8% | 83% (active) | 80.1% (active) | -6% | 93% (active) | 95.8% (active) | 5% | 97% (active) | 93.7% (active)
O=C1c2ccc(O)c(O)c2C(=O)c2cccc(O)c21 | 68% | 72% (active) | 28.1% | 30% | 49% | 3.9% | 83% (active) | 84% (active) | 36.6% | 34% | 46% | 22.7% | 91% (active) | 93% (active) | 18.4% | 83% (active) | 88% (active) | 26.3%
CCC(=O)c1cc2ccccc2c2ccccc12 | 4% | 44% | 66.3% | 0% | 20% | 39% | 0% | 40% | 37.3% | -3% | 0% | 9.9% | 5% | 74% (active) | 75.8% (active) | -2% | 61% | 41.5%
O=c1cc(-c2ccccc2)oc(-c2ccccc2)c1 | -152% | -105% | 82.4% (active) | -55% | -50% | 19.4% | -71% | -59% | 11% | -68% | -82% | -20.1% | -68% | -56% | 20% | -123% | -103% | 43.6%
O=C1c2ccccc2C(=O)C2OC12 (configuration not stated) | 48% | 98% (active) | 93.2% (active) | 48% | 98% (active) | 95.1% (active) | 50% | 99% (active) | 94.7% (active) | 72% (active) | 99% (active) | 93.3% (active) | 73% (active) | 100% (active) | 93.5% (active) | 51% | 99% (active) | 89.9% (active)
CC1(C)OC2OC(/C=C/[N+](=O)[O-])C3OC(C)(C)OC3C2O1 (configuration not stated) | 20% | 98% (active) | 8.25% | 3% | 98% (active) | 10.9% | -17% | 97% (active) | 13.2% | 17% | 99% (active) | 5.45% | -9% | 97% (active) | 4.75% | 17% | 97% (active) | 27.4%
O=C(O)CSc1ccc(N=C=S)cc1 | -5% | 96% (active) | -8.1% | 3% | 91% (active) | 8.15% | 9% | 93% (active) | -2.75% | -9% | 69% | 4.8% | -27% | 95% (active) | 0.55% | 37% | 98% (active) | -2.35%
Cc1nc(Cl)nc(N)c1[N+](=O)[O-] | 2% | 44% | 53.8% | 8% | 55% | 44.1% | 3% | 30% | 24.8% | -3% | 19% | 10.8% | -6% | 31% | 22.9% | 6% | 41% | 45.1%
ClC(Cl)(Cl)C1OCOC(C(Cl)(Cl)Cl)O1 (configuration not stated) | 20% | 98% (active) | 99.2% (active) | 17% | 99% (active) | 99.2% (active) | 11% | 99% (active) | 99.3% (active) | 24% | 99% (active) | 99.3% (active) | 3% | 98% (active) | 99.3% (active) | 33% | 99% (active) | 99.3% (active)
Nc1ccc(Cl)c2cccnc12 | 11% | 92% (active) | 97.5% (active) | 4% | 94% (active) | 35.5% | 5% | 89% (active) | 86.7% (active) | 0% | 46% | 87.2% (active) | 0% | 90% (active) | 15.2% | 7% | 94% (active) | 91.9% (active)
CCCCN(CCCC)CCC(O)c1cc2c(c3ccccc13)CCCC2 (configuration not stated) | 1% | 99% (active) | 99.4% (active) | 5% | 100% (active) | 99.2% (active) | 10% | 100% (active) | 99.7% (active) | 0% | 98% (active) | 67.1% | 10% | 99% (active) | 97.8% (active) | 9% | 99% (active) | 99.5% (active)
CC(C)C1/C(=N/O)CC(c2ccccc2)N(N=O)C1c1ccccc1 (configuration not stated) | 10% | 97% (active) | 82.3% (active) | -13% | 98% (active) | 93% (active) | 3% | 98% (active) | 90.7% (active) | 15% | 96% (active) | 87.7% (active) | 4% | 98% (active) | 88% (active) | -6% | 98% (active) | 90.3% (active)
Cc1ccnc(NS(=O)(=O)c2ccc(N=Cc3c4ccccc4nc4cc(Cl)ccc34)cc2)n1 | 58% | 15% | 99.4% (active) | 32% | 38% | 99.2% (active) | 41% | 23% | 99.4% (active) | 16% | 1% | 99% (active) | 40% | -2% | 58.1% | 24% | 11% | 99.3% (active)
O=C(Nc1ccccc1)OC1CCCC1 | 19% | 94% (active) | 85.5% (active) | 11% | 88% (active) | 11.8% | 12% | 92% (active) | 81.2% (active) | 8% | 28% | -3.85% | 6% | 90% (active) | 50.1% | 12% | 94% (active) | 82.8% (active)
Cc1ccc(NC(=S)SCc2ccc(Cl)cc2)cc1Br | 48% | 99% (active) | 90.5% (active) | 25% | 99% (active) | 93.2% (active) | 64% | 100% (active) | 91% (active) | 48% | 99% (active) | 89.9% (active) | 65% | 99% (active) | 92.3% (active) | 38% | 99% (active) | 90.8% (active)
C1CCN(c2nc(N3CCOCC3)c3[nH]c(N4CCCCC4)nc3n2)CC1 | 1% | 84% (active) | 35% | 5% | 90% (active) | 35.4% | 2% | 86% (active) | 46.4% | 8% | 49% | 60.1% | 0% | 71% (active) | 49.6% | -2% | 68% | 36.5%
COc1cccc(NC(=S)NC(Cc2ccccc2)c2ccccc2)c1 (configuration not stated) | -7% | 88% (active) | 80.2% (active) | -10% | 88% (active) | 74.1% (active) | -7% | 90% (active) | 83.9% (active) | 19% | 88% (active) | 70% (active) | -2% | 90% (active) | 77.2% (active) | -7% | 88% (active) | 72.4% (active)
O=c1[nH]c2ccccc2c2oc3ccccc3c12 | -14% | 83% (active) | 63.5% | -10% | 71% (active) | 51.5% | -4% | 69% | 64.5% | 18% | 32% | 25.4% | -10% | 88% (active) | 46.5% | -18% | 94% (active) | 68.3%
